# PubChem BioAssay AID2673 (National Center for Advancing Translational Sciences (NCATS), 2010)
# Results filed as inconclusive are left out. A call without a number means that no potency is given here. Calls of active or inactive are those of the source. The call rests on the fitted dose curve; in most records, active means well fitted activation curve with a large enough effect; inconclusive means small, poorly fitted or top-dose-only effect; inactive means no such curve, though single readings can be large or run the other way.
# Assay: qHTS Multiplex Assay to Identify Dual Action Probes in a Cell Model of Huntington: Cytoprotection confirmation (ATP)
# Conditions: PC12 HttQ103 induced, ATP luminescence 40 h; series mostly up to 46.1 µM
# Source text: NIH Chemical Genomics Center [NCGC]
# NIH Molecular Libraries Probe Production centers Network [MLPCN]
# Assay Submitter (PI): Wei Zheng
# Huntington's disease is a neurodegenerative disorder caused by a trinucleotide repeat expansion in Exon 1 of the Huntingtin gene. The CAG trinucleotide encodes glutamine and polyglutamine expansions cause cell death in selective areas of the brain. Huntington polyglutamine repeats have the tendency to form aggregates which are observable in later stages of the disease. The exact nature of the aggregates, whether toxic, protective, or insignificant, is unclear.
# A stable PC12 cell line containing a gene fusion of Exon 1 of the Huntingtin gene linked to GFP under the control of the inducible ecdysone promoter were used as the cell-based model of Huntington Disease for high throughput screening. Exon 1 of the Huntingtin gene contained an expansion of 103 polyglutamines (Q103) which, when expressed, caused cell death and distinct, bright GFP aggregates. The amount of cell death and the size and intensity of GFP aggregates increased over time and induction level. The cell death were quantified with a measurement of ATP content in the cells. A maximal 40-50% of cell death was observed when the Huntington gene was induced in this cell line.
# We optimized this assay in a homogeneous 1536 well format. A quantitative high throughput screen (qHTS) was conducted on the PC12 cells which were induced to express the toxic fusion construct. Small molecules which prevented cell death were identified by using a luminescent ATP quantification method (Perkin Elmer's ATPlite).
# PC12 cells stably containing a construct with an ecdysone inducible promoter expressing GFP fused to the exon 1 of HTTQ103 (Huntington protein which containing a 103 ployglutamine expansion) were used.
# NCGC Assay Protocol Summary:
# Sequence, Parameter, Description
# 1, Reagent, 5 uL 1500 cells/well 1536 TC treated White clear bottom plate
# 2, Compound, 23 nL Tebufenozide inducer (100 nM final) to all columns
# 3, Compound, 23 nL 40 uM to 0.5 nM Libraries
# 5, Reagent, 5 ul ATPLite cell death assay reagent
# 6, Detector, 4 sec integration with a Viewlux Luminescent
# Media consisted of phenol red free DMEM + 5% equine serum (Hyclone # SH30072.03 ), 5% supplemented Bovine Calf Serum (Hyclone # SH30074.03 ), 1x pen/strep, no G418
row,Compound,Potency
1,CCC(C)C(=O)OC1C(O)C2C(CN3CC(C)CCC3[C@]2(C)O)C2C[C@]34O[C@@]5(O)C(OC(=O)C(C)(O)CC)CCC3(C)C5C(OC(C)=O)C(OC(C)=O)C4[C@@]21O (stereo partly drawn),inactive
2,O=C1C=C2C=CC3C[C@@]2(O1)C1CCCCN31 (stereo partly drawn),12.6 µM (active)
3,O=C1C=C2C=C[C@H]3C[C@]2(O1)[C@@H]1CCCCN13,inactive
4,CC[C@]1(C2=NCCN2)Cc2ccccc2O1,inactive
5,Oc1cc(Cl)ccc1Oc1ccc(Cl)cc1Cl,inactive
6,C[C@H]1CC[C@@]2(NC1)O[C@@H]1C[C@H]3[C@@H]4CC=C5C[C@@H](O)CC[C@]5(C)[C@@H]4CC[C@]3(C)[C@@H]1[C@@H]2C,inactive
7,C[C@@]1(CO)[C@H](O)CC[C@@]2(C)[C@H]1CC[C@H]1C[C@@H]3C[C@@]12CC[C@]3(O)CO,inactive
8,O=C1C=C2C=C[C@H]3C[C@@]2(O1)[C@H]1CCCCN31,inactive
